Source: PubChem BioAssay (National Center for Advancing Translational Sciences (NCATS))
This is a sample that favours compounds with a hit; in the whole collection about 16% have one here.
TDP1 block: qHTS Assay for Inhibitors of Tyrosyl-DNA Phosphodiesterase (TDP1). Tyrosyl-DNA phosphodiesterase 1 (Homo sapiens), Q9NUW8. recombinant TDP1, AlphaScreen DNA substrate cleavage. Potency, µM (highest dose often 130 µM), for the others: at the highest dose activity change, negative = inhibition, hits mostly inhibitors. actives 0.28% (n = 350,000). AID 485290, 2010; note: potency is the fitted concentration of half-maximal effect; % is set by controls: 0 for no effect and ±100 for the full control effect; nearly all actives have a fitted effect of over 40% in size
Target sequence (Q9NUW8 whole entry, looked up): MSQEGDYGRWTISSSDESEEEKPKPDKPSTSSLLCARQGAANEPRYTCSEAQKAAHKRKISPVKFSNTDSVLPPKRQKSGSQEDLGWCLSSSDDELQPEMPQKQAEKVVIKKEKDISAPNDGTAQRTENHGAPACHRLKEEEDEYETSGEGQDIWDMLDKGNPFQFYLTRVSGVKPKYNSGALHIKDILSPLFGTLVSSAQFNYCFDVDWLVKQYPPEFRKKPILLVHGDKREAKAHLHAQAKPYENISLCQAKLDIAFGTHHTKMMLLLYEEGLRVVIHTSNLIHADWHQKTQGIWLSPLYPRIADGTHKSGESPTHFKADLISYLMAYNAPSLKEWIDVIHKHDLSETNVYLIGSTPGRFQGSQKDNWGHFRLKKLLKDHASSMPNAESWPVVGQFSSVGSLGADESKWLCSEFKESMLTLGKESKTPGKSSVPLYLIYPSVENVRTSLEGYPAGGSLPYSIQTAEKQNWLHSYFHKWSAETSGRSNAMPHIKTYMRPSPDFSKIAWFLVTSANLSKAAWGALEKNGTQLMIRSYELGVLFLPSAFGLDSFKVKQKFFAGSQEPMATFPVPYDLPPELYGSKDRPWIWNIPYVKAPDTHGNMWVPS
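AlphaScreen read-out: signal falls as enzyme removes the 3' tyrosine-FITC from a 5'-biotinylated DNA oligo (15 nM, 5 min, RT). Enzyme was E. coli-made recombinant Tdp1 at 1 nM, exposed to compound for 15 min beforehand; beads 10 ug/ml, 10 min.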
TDP1 cell CPT: qHTS for Inhibitors of human tyrosyl-DNA phosphodiesterase 1 (TDP1): qHTS in cells in presence of CPT | Potency, µM (titrated, usually from 46.2 µM), for inactives: top-dose activity change, negative = growth inhibition, most hits filed as inhibitors | actives 12% (n = 420,000) | chicken DT40 Tdp1-/-;hTDP1 cells + 20 nM CPT, ATP luminescence, 48 h; note: potency is the fitted concentration of half-maximal effect; % is set by controls: 0 for no effect and ±100 for the full control effect; nearly all actives have a fitted effect of over 55% in size
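Cell growth measured by CellTiter-Glo luminescence after a minimum 48 h, 37 C compound exposure with 20 nM CPT in Tdp1-knockout DT40 cells stably expressing hTDP1, seeded 400/well; qHTS titration format.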
DT40 TDP1 no CPT: qHTS for Inhibitors of human tyrosyl-DNA phosphodiesterase 1 (TDP1): qHTS in cells in absence of CPT | DT40 Tdp1-/- hTDP1 cells, no CPT, ATP luminescence, 48 h | Potency, µM (highest dose often 46.2 µM), without a hit: at the highest dose activity change, negative = growth inhibition, actives largely listed as inhibitors | actives 15% (n = 420,000) | AID 686978, 2013; note: potency is the fitted concentration of half-maximal effect; % is set by controls: 0 for no effect and ±100 for the full control effect; nearly all actives have a fitted effect of over 55% in size
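Compound effects on proliferation are scored in DT40 Tdp1-/-;hTDP1 cells in the absence of CPT. ATP levels (CellTiter-Glo luminescence) are recorded after a ≥48 hr, 37 °C incubation.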
uPA surface inh: qHTS for Inhibitors of Cell Surface uPA Generation; cell surface uPA generation assay, qHTS; Potency, µM (top dose mostly 38.3 µM), for inactives: at the top dose activity change, negative = inhibition, actives largely listed as inhibitors; actives 0.31% (n = 330,000); active = well fitted inhibition curve with a large enough effect; inconclusive = small, poorly fitted or top-dose-only effect; inactive = no such curve, though single readings can be large or run the other way; tested in mouse RAW 264.7 cells; note: potency is the fitted concentration of half-maximal effect; % is set by controls: 0 for no effect and ±100 for the full control effect; nearly all actives have a fitted effect of over 55% in size
miR-21 act: qHTS Assay for Modulators of miRNAs and/orActivators of miR-21; Potency, µM (doses to about 38.3 µM), for the others: top-dose activity change, positive = activation, hits mostly activators; 340,000 tested, under 10 active; HeLa miR-21 FLuc reporter, luciferase, 48 h;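 note: % of control where 0% means no effect; miR-21 action dims this reporter so a rising signal means less miR-21 action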
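Luminescence from a firefly luciferase reporter carrying a miR-21 binding site downstream, stably expressed under a CMV promoter in HeLa cells that make miR-21 endogenously, reports miRNA modulation after 48 h compound exposure up to approximately 40uM final.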
* marks the source's active call; other numbers are inactive results; ? = inconclusive; nt = no result shown; ! = not confirmed by another sample; [ ] = another dose, or the depositor's remark. Unless noted, calls come from the whole dose curve; as a rule, active = well fitted curve in the direction sought with a large enough effect; inconclusive = small, poorly fitted or top-dose-only effect, or another doubt; inactive = no such curve, though single readings can be large; an effect the other way counts as inactive or inconclusive.

SMILES	TDP1 block	TDP1 cell CPT	DT40 TDP1 no CPT	uPA surface inh	miR-21 act
O=C(Nc1cc(Cl)cc(Cl)c1)c1ccc(F)c(S(=O)(=O)N2CCCCCC2)c1	0%	5.2µM*	10µM*	nt	-3%
Cc1ccc(C)c(N2CCN(C(=O)c3cc(S(=O)(=O)N4CCCC4)cn3C)CC2)c1	4%	18µM*	21µM*	-3%	0%
O=C(c1ccc(Cn2c(=O)[nH]c3ccccc3c2=O)cc1)N1CCN(c2ccccn2)CC1	5%	?	23µM*	9%	1%
O=C(c1cc2ccccc2o1)N1CCN(S(=O)(=O)c2ccccc2)CC1	1%	12µM*	-21%	12%	nt
COc1ccccc1NC(=O)C1=C(C)Nc2c(C(=O)Nc3ccc(F)cc3)cnn2C1c1ccc(Cl)cc1 (centres undefined)	3%	13µM*	?	nt	26%
Cc1ccc(OCC(=O)O/N=C(\N)Cc2ccc([N+](=O)[O-])cc2)cc1C	nt	19%	0%	0%	-3%
C[C@]12c3[nH]c4ccc(Cl)cc4c3CCN1C(=O)[C@@H](CC(=O)NCCc1ccccn1)C[C@@H]2C(=O)N1CCCCC1	0%[56.1 µM]	?	26µM*	-29%	nt
Cc1ccc(N2C(=O)CC(Cc3cccc(C)c3)C2=O)cc1 (centres undefined)	5%	2%	-21%	2%	-4%
CCn1ccc2cc(S(=O)(=O)N3CCC(C(=O)NCC(C)c4ccccc4)CC3)ccc21 (centres undefined)	8%	23µM*	?	nt	-1%
CCC(c1nnnn1C1CCCC1)N1CCN(Cc2ccccc2)CC1 (centres undefined)	0%	-6%	-20%	11%	-6%
COc1ccccc1/C=C/C(=O)N1CCCC1	-5%	-26%	?	-3%	-32%
COC(=O)c1cc(Br)c(=O)n(-c2ccc(OC)cc2)c1	3%	-12%	-3%	-1%	0%
N#C/C(=N\Nc1ccccc1)C(N)=S	7%	-25%	?	1%	22%
COc1ccc(CNc2ccnc(-c3ccccc3CN(C)C)n2)c(OC)c1	nt	?	15µM*	nt	nt
CCN1CCCc2cc(CN(CCN3CCOCC3)C(=S)Nc3cccc(OC)c3)ccc21	11%	?	21µM*	-7%	6%
O=C(Nc1ccc(F)cc1)Nc1cccnc1	nt	?	-3%	1%	-21%
COc1ccc(-c2cc(C(=O)N(C)CC(=O)Nc3ccccc3Br)c3ccccc3n2)cc1OC	0%	16µM*	18µM*	-4%	nt
CCOc1ccccc1Nc1nc(N)nc(Cl)c1CC	nt	-3%	-17%	0%	nt
COC(=O)c1cc(C)sc1NC(=O)CCCC(=O)O	0%	18%	-1%	1%	-6%
Cc1[nH]c2c(Br)cccc2c1[C@H]1[C@@H](CC#N)C1(C)C	3%	16µM*	?	6%	-37%
CC(O)/C=C/c1ccc2ccccc2n1 (centres undefined)	0%	13µM*	?	nt	15%
COc1ccc(CCNC(=O)COC(=O)c2cc(S(=O)(=O)N3CCOCC3)ccc2C)cc1OC	1%	18µM*	?	-4%	nt
COCCNC(=O)C1CCCN(C(=O)c2cc(C)nn2C(C)(C)C)CC1 (centres undefined)	nt	-7%	1%	nt	nt
COc1ccccc1C(=O)OCc1c(-c2ccccc2)ncc2ccccc12	0%	16µM*	?	-22%	nt
O=c1c(-c2ccc(Cl)cc2)nc2cnc(N3CCNCC3)nc2n1-c1ccccc1	nt	4.1µM*	4.6µM*	nt	nt
COc1ccc(CCNC(=O)COc2ccc(N(C)S(=O)(=O)c3ccc(C)cc3)cc2)cc1OC	5%	?	16µM*	2%	7%
CC(C)CCn1c(Sc2nc3ccccc3s2)nc2c1c(=O)[nH]c(=O)n2C	1%	?	16µM*	-4%	-26%
CCN1C(=O)[C@@H]2[C@H](C1=O)[C@@H]1CC(C(=O)OC)=C[C@@H](C(=O)OC)C3C1=C(C(=O)C3(CC)CC)[C@@H]2C (some centres undefined)	8%	-20%	?	-21%	nt
